Records with an inconclusive call do not appear. Unmarked numbers belong to inactive results. The source made the active and inactive calls. Calls come from the whole dose curve; as a rule, active = well fitted inhibition curve with a large enough effect; inconclusive = small, poorly fitted or top-dose-only effect; inactive = flat fitted curve, though single readings scatter.

Holding throughout (test): Cytotoxic Profiling of Annotated Libraries Using Quantitative High-Throughput Screening (AID 1296008); note: nearly all actives have a fitted effect of over 60% in size
Common to all, as to conditions: Five cell lines viability, CellTiter-Glo ATP luminescence, 48-72 h; max response: stronger effect = lower value

Experiment [1] concerns CRL-7250. The procedure, abridged:
(§1)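 Cytotoxicity was measured as CellTiter-Glo ATP luminescence, read after 10 min at room temperature. Compound treatment of the cells lasted 48 or 72 hr at 37 degrees Celsius in a qHTS format.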

In experiment [2] the test system is HEK293. The procedure, abridged: as §1
Experiment [3] concerns HaCat. A digest of the protocol: as §1
Experiment [4] relates to KB-3-1. A digest of the protocol:
as §1

In experiment [5] the test system is NIH3T3. A digest of the protocol:
as §1
% is set by controls: 0 for no effect and ±100 for the full control effect; potency is the fitted concentration of half-maximal effect.

As to `COc1cc2c(cc1OC)-c1[nH]nc(Nc3cccc(F)c3)c1C2`, the Potency in experiment [1] is 461 nM (active); in experiment [2], 130 nM (active); in experiment [3] it was 73.1 nM (active); in experiment [4], 164 nM (active); in experiment [5], 731 nM (active).
For the compound `[N-]=[N+]=N[C@]1(CO)O[C@@H](n2ccc(=O)[nH]c2=O)[C@@H](O)[C@@H]1O`, the max response is 0.828% in experiment [1], -4.49% in experiment [2], 4.64% in experiment [3] and -4.26% in experiment [5]. In experiment [4], the compound was called inactive.
Regarding `CCCCc1ccc(C(=O)Nc2cc(-c3ccc(Cl)cc3)nn2-c2ccc(Cl)cc2)cc1`, the max response was -0.768% in experiment [1]; -22.4% in experiment [2]; -3.42% in experiment [3]; -4.76% in experiment [4]; -1.01% in experiment [5].
Take `Cc1c(C(=O)N2CCOc3ccc(-c4ccc(N)nc4)cc3C2)ccc(S(C)(=O)=O)c1F`: the Potency in experiment [1] was 4610 nM (active); in experiment [2], 5800 nM (active); in experiment [4], 7310 nM (active); in experiment [5], 11600 nM (active). Besides, the max response in experiment [3] was 2.5%.
As to `COC(=O)CC(O)C1OC(c2ccccc2)C(O)C1O` (stereo not given), the max response in experiment [1] is -3.81%; in experiment [2] it was 2.88%; in experiment [3], -28.3%; in experiment [4], 2.62%; in experiment [5], -5.26%.
In the case of `COC(=O)N[C@H](C(=O)N1[C@@H]2CC[C@@H](C2)[C@H]1c1nc2ccc(-c3ccc4c(c3)C(F)(F)c3cc(-c5cnc([C@@H]6CCC7(CC7)N6C(=O)[C@@H](NC(=O)OC)C(C)C)[nH]5)ccc3-4)cc2[nH]1)C(C)C`, the max response in experiment [1] was -2.17%; in experiment [3], -33.1%; in experiment [4], -8.63%; in experiment [5], -14.9%. The Potency in experiment [2] is 3990 nM (active).
As to `CC(C)=CCC/C(C)=C/CO[C@@H]1O[C@H](CO)[C@@H](OC(=O)/C=C/c2ccc(O)cc2)[C@H](O[C@@H]2O[C@@H](C)[C@H](O)[C@@H](O)[C@H]2O)[C@H]1O`, the max response in experiment [1] is 0.478%; in experiment [2], 1.83%; in experiment [3] it was -28.8%; in experiment [5], -7.03%. For the same compound, the result in experiment [4] was inactive.
For the compound `CC(O)(CC(=O)O)CC(=O)OCc1ccc(O[C@@H]2O[C@H](CO)[C@@H](O)[C@H](O)[C@H]2O)cc1` (stereo not given in full), the result in experiment [1] and in experiment [4] was inactive. Besides, the max response in experiment [2] is -1.35%; in experiment [3] it was 1.6%; in experiment [5], -5.49%.
As to `CC1(C)CCCC2(C)C=C(C(=O)O)C(O)CC12` (stereo not given), the compound was called inactive in experiment [1]. The max response in experiment [2] was -6.67%; in experiment [3], -0.18%; in experiment [4], 1.72%; in experiment [5], 1.16%.
Consider `C[C@@H]1O[C@@H](OC[C@H]2O[C@@H](Oc3cc(O)cc4c3C(=O)C(O)(Cc3ccc(O)cc3)O4)[C@H](O)[C@@H](O)[C@@H]2O)[C@H](O)[C@H](O)[C@H]1O` (stereo not given in full), for which the max response in experiment [1] was 3.09%; in experiment [2], 1.44%; in experiment [3], -8.78%; in experiment [4], 8.25%; in experiment [5], 2.04%.
`COc1ccc(CC2NCCc3c2[nH]c2ccc(C)cc32)cc1OC` (stereo not given): the max response in experiment [1] was -17.7%; in experiment [3] it was -6.85%; in experiment [4], -15.3%; in experiment [5], -1.6%. For the same compound, the Potency in experiment [2] is 10300 nM (active).
`CCn1cc(NC(=S)Nc2cc(Cl)ccc2OC)c(C(N)=O)n1`: the max response was -6.99% in experiment [1], -2.95% in experiment [2], -0.793% in experiment [3] and -1.95% in experiment [5]. For the same compound, in experiment [4], the compound was called inactive.
Regarding `CC1(C)CC2C(C1)C(C)(O)C13CC1(COC3=O)C2O` (stereo not given), the max response in experiment [1] is -28%; in experiment [2], -10.5%; in experiment [3], -11.6%; in experiment [4], -11%; in experiment [5], -6.54%.
For `Cc1c(F)cc(C(=O)NC2CC2)cc1-c1c(F)cn2c(C(C)(C)C)nnc2c1F` the same measures were -14.4%, -22.1%, -0.453%, -2.87% and -8.04%.
For the compound `CC(C)CC(=O)OC1OC=C(CO[C@@H]2O[C@H](CO)[C@@H](O)[C@H](O)[C@H]2O)C2CC(O)C(O)(CO)C12` (stereo not given in full), the max response was 3.01% in experiment [1]; -1.23% in experiment [2]; -4.52% in experiment [3]; 2.5% in experiment [4]; -2.63% in experiment [5].
`Cc1onc(C(=O)N2CCN(C(c3ccc(Cl)cc3)c3ccc(Cl)cc3)CC2)c1[N+](=O)[O-]`: the Potency is 580 nM (active) in experiment [1], 820 nM (active) in experiment [2] and 731 nM (active) in experiment [5]. In addition, the max response is 0.662% in experiment [3] and -21.9% in experiment [4].
In the case of `O=C(Nc1ccc(S(=O)(=O)Nc2nccs2)cc1)C(c1ccccc1)c1ccccc1`, the max response in experiment [1] is -0.59%; in experiment [2] it was -0.0195%; in experiment [3] it was -1.59%; in experiment [4] it was 5.78%; in experiment [5], 3.11%.
In the case of `CC12CCC(=O)C=C1C(O)CC1C2C(O)CC2(C)C1CC[C@]2(O)C(=O)CO` (stereo not given in full), the compound was called inactive in experiment [1] and in experiment [4]. Also, the max response in experiment [2] is -5.89%; in experiment [3] it was 0.87%; in experiment [5], 0.282%.
Take `CCCn1c(=O)c2[nH]c(-c3ccc(OCC(=O)O)cc3)nc2n(CCC)c1=O`: the max response is 3.25% in experiment [1], -2.68% in experiment [2], -4.84% in experiment [3] and -3.27% in experiment [5]. In experiment [4], the result was inactive.
For `O=C1C=CC(O)(/C=C/C(=O)OC[C@H]2O[C@@H](Oc3ccc(O)cc3)[C@H](O)[C@@H](O)[C@@H]2O)C=C1`, the max response in experiment [1] was 0.651%; in experiment [2] it was -4.12%; in experiment [3], 4.51%; in experiment [4], -7.33%; in experiment [5] it was -0.599%.
As for `COc1cc(N2CCC(N3CCN(C)CC3)CC2)ccc1Nc1ncc(Cl)c(-c2c[nH]c3ccccc23)n1`, the Potency in experiment [1] was 10300 nM (active); in experiment [2] it was 2910 nM (active); in experiment [3], 3660 nM (active); in experiment [4], 4610 nM (active); in experiment [5], 1460 nM (active).
As for `C=CC(C)(C)C12C=C(OC)C(=O)N3C(C(C)C)C(=O)NC31N(OC)c1ccccc12` (stereo not given), the max response was 1.83% in experiment [1], -5.71% in experiment [2], -0.498% in experiment [3] and -14.5% in experiment [5]. In addition, the result in experiment [4] was inactive.
Regarding `Cc1cc(C)c(CNC(=O)c2cc(-c3ccc(CN4CCOCC4)cc3)cc3c2cnn3C2CCCC2)c(=O)[nH]1`, the max response was 1.71% in experiment [1], 8.22% in experiment [4] and -0.531% in experiment [5]. Moreover, the Potency in experiment [2] is 14800 nM (active). Also, in experiment [3], the call was inactive.
Turning to `Cc1cc(Nc2nc(NC(C)c3ncc(F)cn3)ncc2Cl)n[nH]1` (stereo not given), the compound was called inactive in experiment [1] and in experiment [4]. Moreover, the max response was -3.92% in experiment [2], 0.354% in experiment [3] and -5.45% in experiment [5].
As for `CC1=C(CCC(C)O[C@@H]2O[C@H](CO)[C@@H](O)[C@H](O)[C@H]2O)C(C)(C)CCC1=O` (stereo not given in full), the max response in experiment [1] was -22.3%; in experiment [2], 4.11%; in experiment [3], -0.525%; in experiment [4] it was 8.72%; in experiment [5], -15.3%.
As for `Cc1cc(OCc2nnc(SC3CCCC3)n2-c2cccnc2)ccc1-c1ccc(S(C)(=O)=O)cc1`, the Potency in experiment [1] is 411 nM (active); in experiment [2], 291 nM (active); in experiment [3] it was 4610 nM (active); in experiment [4], 1460 nM (active); in experiment [5], 10300 nM (active).
Regarding `COc1cc(O)c([C@@H](CC(=O)N2CC(C)CC(C)C2)c2ccc3c(c2)OCO3)c(OC)c1` (stereo not given in full), the max response in experiment [1] was -6.18%; in experiment [2], -5.89%; in experiment [3], -11.1%; in experiment [4] it was -2.57%; in experiment [5], -1.6%.
Turning to `COCC1OC(OC(C)(C)C2CCC3(C)C=C(C4CCC5C4(C)CC(O)C4OC(C(C)(C)OC6OC(CO)C(O)C(O)C6NC(C)=O)CCC45C)CCC3O2)C(NC(C)=O)C(O)C1O` (stereo not given), the max response in experiment [1] was 2.51%; in experiment [2], -5.83%; in experiment [3], -6.25%; in experiment [4] it was 1.62%; in experiment [5] it was 1.73%.
For `CN1CCc2nc(C(=O)N[C@@H]3C[C@@H](C(=O)N(C)C)CC[C@@H]3NC(=O)C(=O)Nc3ccc(Cl)cn3)sc2C1` the same measures were 3.08%, -78.6%, -24.6%, -42% and -49.4%.
For `CC1OC(OC2C(OC3C(O[C@H]4CC[C@@]5(C)C(CC[C@]6(C)C5C(=O)C=C5C7CC(C)(C)CC(O)[C@]7(C)CC[C@]56C)C4(C)C)OC(C(=O)O)C(O)C3O)OCC(O)C2O)C(O)C(O)C1O` (stereo not given in full) the same measures were -0.894%, 2.13%, -1.72%, -2.68% and -3.29%.
For `C[C@@H]([C@@H](O)c1ccc(O)cc1)N1CCC(O)(c2ccccc2)CC1` the same measures were 0.694%, -2%, -0.788%, -1.25% and 1.49%.
Take `C#CCN(Cc1cc2c(=O)n(C)c(CN3CCN(C)CC3)nc2cc1Cl)c1ccc(C(=O)NCc2cccnc2)cc1`: the Potency is 8.2 nM (active) in experiment [1], 7.3 nM (active) in experiment [3] and 41.1 nM (active) in experiment [4]. For the same compound, the max response was -130% in experiment [2] and -114% in experiment [5].
For the compound `CC(=O)OCC1(O)CCC2C(COC3OC(CO)C(O)C(O)C3OC(=O)/C=C/c3ccc(O)cc3)=COC(OC(=O)CC(C)C)C21` (stereo not given), the compound was classed as inactive in experiment [1] and in experiment [4]. Moreover, the max response was -11% in experiment [2], -35.1% in experiment [3] and 3.4% in experiment [5].
In the case of `C[C@@H]1CC[C@]2(C(=O)O)CC[C@]3(C)C(=CCC4[C@@]5(C)CC[C@H](O)C(C)(C)C5C(O)C[C@]43C)[C@@H]2[C@]1(C)O` (stereo not given in full), the max response was -5.69% in experiment [1]; 4.01% in experiment [2]; -8.55% in experiment [3]; 7.38% in experiment [4]; -6.6% in experiment [5].
`CC1CCC2(C(=O)O)CCC3(C)C(=CCC4C5(C)CCC(O)C(C)(CO)C5CCC43C)C2C1(C)O` (stereo not given): the max response in experiment [1] was 0.977%; in experiment [2] it was -24.2%; in experiment [3], 1.16%; in experiment [4], -0.678%; in experiment [5], 1.81%.
In the case of `Cc1noc(=O)c2ccc(NC(=O)C(O)(CC(C)(C)c3cccc4c3OCC4)C(F)(F)F)cc12` (stereo not given), the max response in experiment [1] is 3.52%; in experiment [2], -10.8%; in experiment [5], -1.29%. Besides, the compound was classed as inactive in experiment [3] and in experiment [4].
Turning to `CC(C)(O)/C=C/C1=CC(=O)[C@@](C)(O)C[C@H]1O`, the max response in experiment [1] was -5.51%; in experiment [2] it was -6.16%; in experiment [3], 4.28%; in experiment [4] it was 7.85%; in experiment [5], -2.07%.
Regarding `CC1(C)CCCC2(C)C1C(O)C=C(CO)C2(O)CO` (stereo not given), the compound was called inactive in experiment [1] and in experiment [4]. The max response is -0.916% in experiment [2], -4.77% in experiment [3] and -1.11% in experiment [5].
